This note sets out measurements from PubChem BioAssay.

The nature of test [1]: compounds altering circadian rhythm period length – cell-based, LOPAC library, luminescence reporter (AID 2774).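 Also: values are relative to mean of DMSO wells on each plate.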 To be noted: circadian reporter cells, at 7 µM, actives lie on both sides.
For test [2], the system named is Hepatitis C virus NS3 helicase. Kind of test: blockers of NS3h binding to ssDNA – biochemical, fluorescence polarization, LOPAC1280 library, primary screen (AID 687035; in the data active = inhibition above about 37%). As to conditions: Purified HCV NS3 helicase, Cy5-dT15 ssDNA binding fluorescence polarization; stronger effect = higher value; concentration not given here.
The nature of test [3]: compounds altering Cy5-DNA-NS3h complex signal – biochemical, LOPAC1280, artefact control for HCV NS3 helicase inhibitor project (AID 687037). To be noted: Cy5-DNA-NS3h complex fluorescence interference counterscreen.
Test [4] concerns the target 6-phosphogluconate dehydrogenase, decarboxylating (Homo sapiens) (UniProt P52209). Kind of test: inhibition of human phosphogluconate dehydrogenase – biochemical, recombinant enzyme, NADPH absorbance, primary screen (AID 1159550;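 active = at least 20% inhibition of 6-phosphogluconate dehydrogenase activity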). To be noted: recombinant 6PGD, NADPH absorbance 341 nm; at 10 µM; stronger effect = higher value.
Test [5] relates to Aerobactin synthetase IucA (Klebsiella pneumoniae, hypervirulent). Kind of test: biochemical IucA inhibition screen of LOPAC library by absorbance (AID 1346212).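 Also: 100% = no compound wells and 0% = no enzyme wells.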 As to conditions: IucA enzyme assay, absorbance (OD) readout; stronger effect = lower value;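 tested at 8 µM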.
Test [6] is described as follows: viability loss in pontine glioma line – cell-based, SU-DIPG-XIII, MIPE4.0, CellTiter-Glo, qHTS, dose response (AID 1347061; cut-off not given, nearly all actives have AC50 up to about 37 µM;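 also: cells exposed to compound for 48 hours before readout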). To be noted: CellTiter-Glo ATP luminescence.
Test [7] is described as follows: viability loss in pontine glioma line – cell-based, JHH-DIPG-1, MIPE4.0, CellTiter-Glo, qHTS, dose response (AID 1347062; cut-off not given, nearly all actives have AC50 up to about 27 µM). To be noted: JHH-DIPG-1 viability, CellTiter-Glo ATP luminescence.
Test [8] is described as follows: viability loss in pontine glioma line – cell-based, SU-DIPG-IV, MIPE4.0, CellTiter-Glo, qHTS, dose response (AID 1347063; cut-off not given, nearly all actives have AC50 up to about 30 µM;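 also: compound exposure lasted 48 hours before the viability readout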). To be noted: CellTiter-Glo ATP luminescence.
Test [9] can be described thus: growth inhibition of DIPG cells – cell-based, MIPE4.0 library, CellTiter-Glo luminescence, qHTS (AID 1347066; cut-off not given, nearly all actives have AC50 up to about 30 µM;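 also: cells exposed to compound for 48 hours before readout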). As to conditions: SU-DIPG-VI viability, CellTiter-Glo ATP luminescence.
Test [10] is described as follows: viability loss with induced miR-34 in A549 – imaging, A549 dox-inducible miR-34, nuclei and caspase counts, primary screen (AID 1347080;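 active = compounds whose cell count with miR-34 switched on is under 0.7 times the count with it off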). As to conditions: A549 miR-34 inducible, Hoechst nuclei count, 48 h.
Test [11] addresses NAD(+) hydrolase SARM1 (Homo sapiens) (UniProt Q6SZW1). Kind of test: blocking NAD cleavage by SARM1 SAM-TIR – cell lysate, NAD-Glo luminescence (AID 1508614;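 active = compound whose remaining NAD level is above about 45 nM, limit read from the data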;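 also: higher remaining NAD means stronger inhibition of SARM1 NADase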). To be noted: SAM-TIR HEK293T lysate NADase, at 1 µM, stronger effect = higher value.
Test [12] has as its target Mitogen-activated protein kinase 7 (Homo sapiens) (UniProt Q13164). Description: Gal4-ERK5 driven luciferase induction – cell-based, HTS, primary screen (AID 1508626;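 active = luciferase signal above three times the same-plate solvent-only control wells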;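 also: luciferase driven by Gal4-ERK5 fusion binding five Gal4 sites before minimal TATA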). To be noted: HeLa Gal4-ERK5 transactivation, 18 h, at 5 µM, stronger effect = higher value.
The nature of test [13]: galactose survival enhancers in mitochondrial complex I cybrids – cell-based, galactose medium, ATP luminescence, primary screen (AID 1645843;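 active = z-score of at least 1.8 in each of two replicates, scored against plate mean and spread of sample wells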;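 also: positive z means more ATP and so rescue of galactose-driven cybrid death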). To be noted: complex I mutant cybrid cells, 72 h, stronger effect = higher value.
Test [14] in a line: P. berghei load reduction in hepatocytes – cell-based, HepG2, luciferase luminescence, HepG2 viability, primary screen (AID 624349; in the data active = parasite load remaining mostly below about 12%, no sharp cut-off; inactive = mostly above about 10%;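 also: 100% = mean of DMSO negative control wells on the same plate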). To be noted: P. berghei liver stage in HepG2, luciferase luminescence, concentration not given here; parasite load remaining: stronger effect = lower value; viability: measured here: HepG2 viability without parasites.
The test system of test [15] is Aerobactin synthetase IucA (Klebsiella pneumoniae hvKP1). Description: IucA enzyme inhibition, primary screen, biochemical, Spectrum library (AID 1346200).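 Also: 100% = wells without compound and 0% = wells lacking enzyme.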 To be noted: malachite green pyrophosphate, A620, at 8 µM, stronger effect = lower value.
Test [16] is described as follows: blockers of cellular phospholipid synthesis – cell-based, LOPAC library, screen 4, primary screen (AID 1347384). As to conditions: animal cells, phospholipid biosynthesis inhibition screen; at 10 µM.
Test [17] deals with ATP-dependent translocase ABCB1 (Homo sapiens) (UniProt P08183). Kind of test: P-glycoprotein substrate transport blockade – cell-based (AID 377; in the data active = fluorescence slope change above about 50%). As to conditions: MDR1-expressing cells, fluorescent substrate accumulation slope; stronger effect = higher value; concentration not given here.
Test [18] is described as follows: compounds altering viability of human ES cells (AID 493140).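 Also: cells exposed to compounds for four days before counting.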 As to conditions: human embryonic stem cell survival screen; stronger effect = higher value.
Test [19] in a line: MELAS cybrid and Rieske KO viability enhancers – cell-based, MELAS cybrids, Rieske KO mouse fibroblasts, CellTiter-Glo, primary screen (AID 1508586;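 active = mean z-score across replicates of 1.96 or higher in either the MELAS or the Rieske mutant cell line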;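 also: z relative to plate mean and SD of compound and empty wells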). To be noted: low glucose.
The nature of test [20]: viability loss in pontine glioma line – cell-based, SU-DIPG-XVII, MIPE5.0, CellTiter-Glo, qHTS, dose response (AID 1347060; cut-off not given, nearly all actives have AC50 up to about 26 µM;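 also: cells exposed to compound for 48 hours before viability readout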). As to conditions: CellTiter-Glo ATP luminescence.
The nature of test [21]: viability loss in pontine glioma line – cell-based, SU-DIPG-XIII, MIPE5.0, CellTiter-Glo, qHTS, dose response (AID 1347064; cut-off not given, nearly all actives have AC50 up to about 23 µM;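 also: cells exposed to compound for 48 hours before the viability read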). As to conditions: CellTiter-Glo ATP luminescence.
Test [22] can be described thus: viability loss in pontine glioma line – cell-based, SU-DIPG-XXV, MIPE5.0, CellTiter-Glo, qHTS, dose response (AID 1347065; cut-off not given, nearly all actives have AC50 up to about 26 µM;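 also: cells exposed to compound for 48 hours before ATP readout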). To be noted: CellTiter-Glo ATP luminescence.
A short description of test [23]: JHH-DIPG-1 glioma cell viability, MIPE5.0 library, CellTiter-Glo luminescence, qHTS (AID 1347067; cut-off not given, nearly all actives have AC50 up to about 26 µM;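 also: cells exposed to compound for 48 hours before readout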). To be noted: JHH-DIPG-1 glioma viability, CellTiter-Glo ATP luminescence.
The nature of test [24]: growth inhibition of DIPG cells – cell-based, MIPE5.0 library, qHTS (AID 1347068; cut-off not given, nearly all actives have IC50 up to about 30 µM;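 also: cells exposed to compound for 48 hours before viability readout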). As to conditions: SU-DIPG-XXV viability.
The nature of test [25]: blockers of polyQ-driven CASP3 activation – cell-based (AID 1583). To be noted: polyglutamine-induced caspase-3 activation, cell assay; stronger effect = higher value;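 tested at 10 µM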.
In test [26] the target is Huntingtin (Homo sapiens) (UniProt P42858). Kind of test: mutant huntingtin aggregation blockers – QA1, dose response (AID 1584). To be noted: in vitro mutant huntingtin aggregation assay; confirmation test; at 10 µM; stronger effect = lower value.
The nature of test [27]: blockers of biotin-polyQ monomer incorporation into aggregates – biochemical, solid-phase synthetic aggregates, QA3 (AID 1585). As to conditions: polyQ aggregate elongation; EC50: measured here: elongation inhibition potency; inhibition: at 100 µM, stronger effect = higher value.
The nature of test [28]: yeast 75Q aggregation reduction – 75Q-TubU reporter (AID 1593). As to conditions: Yeast 75Q polyglutamine aggregation reporter.
A short description of test [29]: restoration of touch response, mutant HTT neurons – whole organism, C. elegans mechanosensory neurons, N-terminal huntingtin (AID 1599). To be noted: C. elegans polyQ-huntingtin mechanosensory neurons, stronger effect = higher value.
Test [30] in a line: blockers of cytochrome c efflux from mitochondria – biochemical, purified mitochondria (AID 1603).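 Also: mouse liver mitochondria challenged with calcium chloride; signal normalized to the plate average as 100%.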 As to conditions: stronger effect = lower value.
Test [31] is described as follows: polyglutamine aggregate formation blockers (AID 1604). As to conditions: polyglutamine-induced protein aggregation inhibition assay; stronger effect = higher value; tested at 2.5 µM.
Test [32] is described as follows: glutamate transport activators, MN-1 cells, MN-1 cell line (AID 1612).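 Also: tested at 1 µM final; 0% = mean of DMSO vehicle wells on each plate; positive means more glutamate uptake than control and negative means less.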 To be noted: MN-1 motor neuron cells, stronger effect = higher value.
The nature of test [33]: GFP-Q80 aggregate reduction, neuronal-like cells, cell-based, NGF-treated PC12, GFPQ80 (AID 1614).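 Also: lower means fewer inclusions and 0 means no inclusions at all.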 To be noted: PC12 NGF-treated GFP-polyQ80 inclusion reduction.
A short description of test [34]: 75Q-TubH aggregate inhibition, S. cerevisiae, yeast (AID 1616). To be noted: S. cerevisiae 75Q-TubH polyglutamine aggregation suppression; stronger effect = higher value.
Setting [35] is: measured here: relative caspase fold change +Dox/-Dox.
The mark [36] stands for this setting: measured here: total cells with miR-34 induction, stronger effect = lower value.
[37] abbreviates: measured here: total cells without miR-34 induction.
Setting [38] is: MELAS cybrid survival, CellTiter-Glo 48 h, stronger effect = higher value.
Where [39] appears, read: Rieske KO mouse fibroblast survival, CellTiter-Glo 72 h.

Several values for one entry are separate records, joined by “and”; a condition that tells them apart may be missing. Equal entries are not always repeated. Records with an inconclusive call do not appear. For some of these results: Entries with a potency or affinity are not part of this list. Activity calls are given as the source filed them. Unless noted, no rule for the calls is given here.

Chain of 6-phosphogluconate dehydrogenase, decarboxylating (Homo sapiens) (P52209 whole entry, looked up): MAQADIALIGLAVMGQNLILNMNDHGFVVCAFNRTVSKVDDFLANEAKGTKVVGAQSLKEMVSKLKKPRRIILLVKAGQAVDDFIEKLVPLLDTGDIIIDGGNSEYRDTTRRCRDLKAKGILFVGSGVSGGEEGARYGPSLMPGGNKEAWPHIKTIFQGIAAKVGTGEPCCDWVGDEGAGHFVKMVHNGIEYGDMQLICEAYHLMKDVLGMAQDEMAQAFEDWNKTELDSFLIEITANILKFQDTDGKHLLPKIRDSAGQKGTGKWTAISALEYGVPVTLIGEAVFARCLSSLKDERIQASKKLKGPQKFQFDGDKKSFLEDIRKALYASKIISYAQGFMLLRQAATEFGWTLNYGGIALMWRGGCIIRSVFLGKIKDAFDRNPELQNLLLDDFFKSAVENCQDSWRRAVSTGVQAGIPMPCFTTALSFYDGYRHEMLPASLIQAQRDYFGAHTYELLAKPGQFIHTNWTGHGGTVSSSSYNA
Chain of Mitogen-activated protein kinase 7 (Homo sapiens) (Q13164 whole entry, looked up, the tested form may be a part): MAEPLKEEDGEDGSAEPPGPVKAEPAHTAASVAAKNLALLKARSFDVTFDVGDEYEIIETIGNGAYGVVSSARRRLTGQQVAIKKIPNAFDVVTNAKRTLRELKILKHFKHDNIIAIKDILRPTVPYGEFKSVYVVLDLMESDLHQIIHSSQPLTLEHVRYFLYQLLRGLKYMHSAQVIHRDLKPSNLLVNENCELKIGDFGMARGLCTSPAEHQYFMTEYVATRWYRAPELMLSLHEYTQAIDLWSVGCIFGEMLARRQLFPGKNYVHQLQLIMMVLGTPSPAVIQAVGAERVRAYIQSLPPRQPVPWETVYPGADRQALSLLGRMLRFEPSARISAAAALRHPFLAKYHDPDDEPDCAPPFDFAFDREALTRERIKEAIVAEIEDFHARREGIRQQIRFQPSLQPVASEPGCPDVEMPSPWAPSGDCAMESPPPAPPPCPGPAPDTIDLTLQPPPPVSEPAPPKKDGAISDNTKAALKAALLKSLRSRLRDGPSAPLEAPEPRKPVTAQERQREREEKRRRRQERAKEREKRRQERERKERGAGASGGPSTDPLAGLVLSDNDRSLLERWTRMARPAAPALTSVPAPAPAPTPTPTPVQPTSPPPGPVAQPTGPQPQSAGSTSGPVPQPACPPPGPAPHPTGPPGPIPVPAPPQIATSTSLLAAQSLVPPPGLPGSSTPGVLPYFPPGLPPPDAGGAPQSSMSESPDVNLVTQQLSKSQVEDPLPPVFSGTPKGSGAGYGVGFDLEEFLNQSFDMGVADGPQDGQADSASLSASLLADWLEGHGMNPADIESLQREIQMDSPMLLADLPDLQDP
Chain of NAD(+) hydrolase SARM1 (Homo sapiens) (Q6SZW1 whole entry, looked up, the tested form may be a part): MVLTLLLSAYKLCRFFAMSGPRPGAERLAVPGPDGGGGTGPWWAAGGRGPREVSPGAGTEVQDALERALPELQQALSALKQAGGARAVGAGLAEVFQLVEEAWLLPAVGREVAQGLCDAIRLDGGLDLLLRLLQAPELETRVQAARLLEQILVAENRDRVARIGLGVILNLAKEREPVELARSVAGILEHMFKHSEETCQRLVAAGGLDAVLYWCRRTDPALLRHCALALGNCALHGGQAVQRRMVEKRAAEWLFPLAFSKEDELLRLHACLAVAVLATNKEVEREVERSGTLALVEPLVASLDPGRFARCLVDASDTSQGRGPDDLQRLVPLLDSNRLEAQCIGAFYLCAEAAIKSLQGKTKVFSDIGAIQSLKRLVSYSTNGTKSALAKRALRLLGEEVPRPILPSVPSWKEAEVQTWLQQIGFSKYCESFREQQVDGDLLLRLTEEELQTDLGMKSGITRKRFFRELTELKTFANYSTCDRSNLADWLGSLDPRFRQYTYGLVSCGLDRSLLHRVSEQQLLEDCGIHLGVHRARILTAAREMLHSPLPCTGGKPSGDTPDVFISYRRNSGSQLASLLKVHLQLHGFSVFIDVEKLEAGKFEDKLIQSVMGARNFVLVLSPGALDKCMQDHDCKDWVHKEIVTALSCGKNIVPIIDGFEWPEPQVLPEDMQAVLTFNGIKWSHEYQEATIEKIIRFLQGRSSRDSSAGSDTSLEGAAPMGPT
Chain of ATP-dependent translocase ABCB1 (Homo sapiens) (P08183 whole entry, looked up): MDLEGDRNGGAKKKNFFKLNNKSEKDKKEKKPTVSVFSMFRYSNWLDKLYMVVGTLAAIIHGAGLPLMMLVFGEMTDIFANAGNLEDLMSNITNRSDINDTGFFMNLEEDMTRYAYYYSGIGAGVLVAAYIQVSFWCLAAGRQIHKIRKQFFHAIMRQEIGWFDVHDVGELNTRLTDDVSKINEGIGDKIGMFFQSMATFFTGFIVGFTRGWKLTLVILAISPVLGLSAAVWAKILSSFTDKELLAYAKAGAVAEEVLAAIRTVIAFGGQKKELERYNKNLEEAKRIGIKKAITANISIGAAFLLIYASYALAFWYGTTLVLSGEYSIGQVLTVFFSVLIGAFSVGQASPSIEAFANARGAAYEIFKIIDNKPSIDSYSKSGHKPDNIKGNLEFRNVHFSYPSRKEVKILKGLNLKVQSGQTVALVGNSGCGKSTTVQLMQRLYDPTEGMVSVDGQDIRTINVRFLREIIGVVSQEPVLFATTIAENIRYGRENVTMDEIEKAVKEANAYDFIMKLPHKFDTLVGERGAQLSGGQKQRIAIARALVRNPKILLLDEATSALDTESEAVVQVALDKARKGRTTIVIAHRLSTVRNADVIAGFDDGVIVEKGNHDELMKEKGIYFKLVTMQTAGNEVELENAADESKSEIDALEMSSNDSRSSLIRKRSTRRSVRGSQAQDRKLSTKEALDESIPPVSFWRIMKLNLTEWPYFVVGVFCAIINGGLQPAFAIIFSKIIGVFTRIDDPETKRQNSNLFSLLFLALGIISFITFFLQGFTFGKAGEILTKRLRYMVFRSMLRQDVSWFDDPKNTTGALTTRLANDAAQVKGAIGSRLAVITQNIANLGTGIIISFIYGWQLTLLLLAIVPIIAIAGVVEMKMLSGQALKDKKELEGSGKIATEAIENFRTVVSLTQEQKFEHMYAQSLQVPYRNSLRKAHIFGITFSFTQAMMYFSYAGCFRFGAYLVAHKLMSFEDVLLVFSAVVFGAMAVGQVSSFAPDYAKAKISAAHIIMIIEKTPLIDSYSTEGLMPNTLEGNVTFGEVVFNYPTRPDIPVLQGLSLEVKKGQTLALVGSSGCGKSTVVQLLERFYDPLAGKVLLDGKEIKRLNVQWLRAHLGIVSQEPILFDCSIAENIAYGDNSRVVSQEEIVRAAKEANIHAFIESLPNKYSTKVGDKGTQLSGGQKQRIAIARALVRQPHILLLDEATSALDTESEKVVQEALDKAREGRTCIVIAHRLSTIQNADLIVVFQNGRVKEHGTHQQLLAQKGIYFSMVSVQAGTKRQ

For `C[N+](C)(C)CC(=O)O`, in test [1], the period change was -0.005 h (inactive). Moreover, the results for the inhibition in test [2] and in test [4] were -5% (inactive) and 5.32% (inactive), respectively. In addition, the fluorescence ratio (interference) in [3] is 0.9 (inactive). Besides, the remaining activity in [5] was 106% (inactive). Moreover, the call in test [6], in test [7], in test [8] and in [9] was inactive. In addition, the fold change in test [10] (stronger effect = lower value) was 1.03 (inactive); in [10] (setting [35]), 1.89. In addition, the cell count amounted to 9950 in test [10] (setting [36]) and 9700 in [10] (setting [37]). Besides, the remaining NAD in test [11] is 10 nM (inactive). Besides, in test [12], the luciferase signal was 268 AU (inactive). In addition, the z-score in test [13] was 0.805 (inactive).

With `CC(C)=CCOc1c2occc2cc2ccc(=O)oc12`, the parasite load remaining in [14] is 18.8% (inactive). Further, the viability in test [14] was found to be 92.7%. Further, the inhibition in test [2] was -2% (inactive); in [4] it was 4.77% (inactive). Moreover, the fluorescence ratio (interference) in test [3] was 1 (inactive). The activity remaining in test [15] is 108% (inactive). The fold change was 1.08 (inactive) in test [10] (stronger effect = lower value) and 1.1 in test [10] (setting [35]). Also, the cell count in test [10] (setting [36]) was determined as 8640; in [10] (setting [37]), 8010. Besides, in [16], the compound was classed as inactive. Further, the z-score in [13] was 0.56 (inactive).

As for `OCC(O)Cc1ccc2c(c1)OCO2` (centres undefined), in test [4], the inhibition is 11.1% (inactive). For the same compound, in test [15], the activity remaining was 123% (inactive). In test [12], the luciferase signal is 16 AU (inactive).

As to `C[C@]12CC[C@H](O)C[C@@H]1CC[C@@H]1[C@@H]2CC[C@]2(C)C(=O)CC[C@@H]12`, in [17], the fluorescence slope change was 99.1% (active). For the same compound, the survival in test [18] is 10.7 (inactive). For the same compound, in [14], the parasite load remaining was 91.7% (inactive) and 87.8% (inactive). In addition, the viability in test [14] was 100% and 84.1%. The inhibition in [4] was 18.5% (inactive). In addition, the fold change is 0.944 (inactive) in [10] (stronger effect = lower value) and 1.47 in [10] (setting [35]). Moreover, the cell count amounted to 7960 in test [10] (setting [36]) and 8440 in test [10] (setting [37]). In addition, the z-score was 0.265 (inactive) in test [19] (setting [38]) and 0.304 in [19] (setting [39]). Further, the luciferase signal in [12] was 20 AU (inactive).

Turning to `CC(C)[C@]12O[C@H]1[C@@H]1O[C@@]13[C@@]1(C)CCC4=C(COC4=O)[C@@H]1C[C@@H]1O[C@@]13C2=O`, the inhibition in [4] was 3.27% (inactive). In addition, the half-maximal activity concentration (AC50) in test [20] is 295 nM (active); in [21], 263 nM (active); in test [22] it was 372 nM (active); in [23] it was 132 nM (active). In addition, the concentration for half-maximal inhibition (IC50) in [24] was 372 nM (active).

For `Cc1cc2c(C(C)C)c(O)c(O)c(C=O)c2c(O)c1-c1c(C)cc2c(C(C)C)c(O)c(O)c(C=O)c2c1O`, the inhibition is 60.9% in [25]; 68% (active) in [27]; 14.1% (inactive) and -10.8% (inactive) in test [4]. The aggregation ratio in test [26] was 0.119. In test [27], the EC50 worked out at 57000 nM. For the same compound, the score in test [28] worked out at 1.78. In test [29], this compound displayed a rescue above control of 0. Moreover, in test [30], the cytochrome c release ratio is 0.19. In [31], this compound registered an inhibition of aggregation of 19.1%. The glutamate uptake change in [32] was -53.4%. The compound also came in with an inclusion score in test [33] of 0. Also, in [34], the aggregation suppression score came to 0.368. Also, the activity remaining in test [15] was 96.1% (inactive) and 125% (inactive). Moreover, the z-score was -0.449 (inactive) and -0.0386 (inactive) in test [19] (setting [38]); -0.0272 and 0.0258 in [19] (setting [39]).

Turning to `CC[C@@]1(O)C[C@H](O[C@H]2C[C@H](N(C)C)[C@H](O)[C@H](C)O2)c2c(cc3c(c2O)C(=O)c2c(O)cccc2C3=O)[C@H]1C(=O)OC`, the inhibition in [25] stood at 61.1%. In [28], the score stood at 0.65. Further, the rescue above control in test [29] came out at 1.11. In addition, the cytochrome c release ratio in test [30] was 3.13. Further, in test [31], the inhibition of aggregation amounted to 90.8%. In test [32], the glutamate uptake change is -25.9%. In addition, the aggregation suppression score in [34] came out at 0.115. In [14], the parasite load remaining was 0.915% (inactive) and the viability was 15.1%. Further, in test [4], the inhibition is -8.44% (inactive). In test [15], the activity remaining is 107% (inactive). Moreover, the luciferase signal in [12] was 5360 AU (active).

Regarding `CC(C)Nc1nc(Cl)nc(NC(C)C)n1`, the inhibition in test [4] is -12% (inactive). For the same compound, the activity remaining in test [15] is 111% (inactive). Moreover, the luciferase signal in [12] is 52 AU (inactive).
